For 28 molecules, z-score results are on record in PubChem BioAssay.

Values without a mark were called inactive. The source made the active and inactive calls.

This experiment deals with Homeobox protein Hox-A13 (Mus musculus) (UniProt Q62424). As to the kind of experiment: disruptors of Hoxa13 oligonucleotide interaction – biochemical, fluorescence polarization, labeled oligonucleotide, primary screen (AID 1185). The settings on record: Hoxa13:DNA binding, 15 min, higher = more signal, called active from +8 up or from −8 down. (In fluorescence polarisation assays a small probe gives low polarisation when free and higher when bound to something large.)
Chain of Homeobox protein Hox-A13 (Mus musculus) (Q62424 whole entry, looked up): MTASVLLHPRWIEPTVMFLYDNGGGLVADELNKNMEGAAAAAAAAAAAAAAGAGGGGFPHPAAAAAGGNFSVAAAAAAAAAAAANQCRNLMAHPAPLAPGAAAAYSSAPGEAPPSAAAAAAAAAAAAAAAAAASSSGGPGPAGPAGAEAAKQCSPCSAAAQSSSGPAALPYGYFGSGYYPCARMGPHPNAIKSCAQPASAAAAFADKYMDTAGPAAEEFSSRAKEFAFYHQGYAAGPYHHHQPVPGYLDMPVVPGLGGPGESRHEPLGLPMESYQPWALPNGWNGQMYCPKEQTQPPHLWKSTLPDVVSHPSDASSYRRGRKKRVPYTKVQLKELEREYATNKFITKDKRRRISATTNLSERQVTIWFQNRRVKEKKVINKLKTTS
Turning to `CC(C)CCN1CCc2nc(COc3ccccc3)c3c(c2C1)CO[C@@H](C)C3`, the z-score is -5.02. For the molecule `CO[C@H]1COC(=O)[C@H](C)NC(=O)CC=C[C@@H](C)[C@H](OC)COC(=O)[C@@H](OCc2ccccc2)C=C[C@@H]1C`, the z-score is -0.22. In the case of `O=C1CCCC=C1C(CCc1ccccc1)OC(=O)c1ccc(Br)cc1` (stereo not drawn), the z-score was -1.88. Turning to `CC(CCN1CCc2nc(-c3ccccc3)c(-c3ccccc3)cc2C1)=NOC[C@@H](O)[C@H]1O[C@@H]2OC(C)(C)O[C@@H]2[C@H]1O`, the z-score is -5.63. As to `O=C1[C@H]2[C@H]3[C@H](O)[C@H](O)CC(=NOCc4ccccc4)[C@@H]3CC[C@H]2C(=O)N1Cc1ccc2c(c1)OCO2`, the z-score is -3.53. On to `COc1cccc([C@H]2Oc3ccc(OC)cc3C(=NO[C@@H](C)c3cn([C@H](CO)Cc4ccccc4)nn3)[C@@H]2O)c1`, for which the z-score was -6.48. For `COC(=O)[C@H](C)NC(=O)CCC1CC(OC(=O)NCc2ccc3c(c2)OCO3)CC2(CCCC(COC(=O)NCC3CCCCC3)O2)O1` (stereo partly drawn), the z-score is -4.19.

In the case of `CC(C)(C)N1C(=O)[C@H]2[C@H]3[C@H](O)[C@H](O)CC(=NOCc4ccccc4)[C@H]3CC[C@H]2C1=O`, the z-score is -4.16.

Regarding `CC(CCN1CCCCc2nc(C)c(C)cc21)=NOC[C@@H](C)[C@H](OCc1ccccc1)C(C)C`, the z-score is -2.47.

For the molecule `Cc1cc2c(nc1C)CCCCN2CC(C)ON=C[C@@H](C)[C@H](OCc1ccccc1)C(C)C` (stereo partly drawn), the z-score was -3.66. The same measure for `CCc1cc2c(nc1CC)CCN(CCC(C)=NO[C@H](C)c1cn([C@@H]3COC[C@H]3O)nn1)C2`: -1.7; for `C#CCCCON=C1C[C@@H](O)[C@@H](O)[C@@H]2[C@@H]3C(=O)N(c4ccc(F)cc4F)C(=O)[C@@H]3CC[C@@H]12`: -3.13.

Regarding `C[C@@H]1C=CCC(=O)OC[C@H]2O[C@@H](C=C[C@@H]2O)[C@H](C)C=CCC(=O)OC1`, the z-score was -0.659. Regarding `CC(CCN1CCCc2nc(C)c(C)cc21)=NOC(C)CN1CCCCc2nc(C)c(C)cc21` (stereo not drawn), the z-score is -6.78. The same measure for `CC(CCN1CCCCc2nc(C)c(C)cc21)=NO[C@@H](C)c1cn([C@H](CO)Cc2ccccc2)nn1`: -4.4; for `CC(C)=CCCC(C)=CCON=C1C[C@@H](O)[C@@H](O)[C@@H]2[C@@H]3C(=O)N(C(C)(C)C)C(=O)[C@@H]3CC[C@H]12`: 0.263. Take `CCN1C(=O)[C@@H]2[C@H]3C(=CC[C@@H]2C1=O)C1(OCCCO1)[C@H]1O[C@H]1[C@H]3O`: the z-score is -10.9 (active).

For the molecule `O=C1C[C@@H](O)[C@@H](O)[C@@H]2[C@@H]3C(=O)N(C[C@@H]4CCCO4)C(=O)[C@@H]3CC[C@@H]12`, the z-score is 0.368. Turning to `CCOC(=O)NN=C1C[C@@H](O)[C@@H](O)[C@@H]2[C@@H]3C(=O)N([C@@H](C)c4ccccc4)C(=O)[C@@H]3CC[C@H]12`, the z-score is -1.52.

For `CCCNC(=O)OC[C@H]1O[C@H](c2ccccc2)C=C[C@@H]1Oc1ccc(OC)cc1`, the z-score is -1.63. As to `C[C@H]1CC[C@H]2C(=O)O[C@H](COc3ccc(C(C)(C)C)cc3)CN2[C@@H]1c1ccc(Br)cc1`, the z-score is 1.13. As to `CCOC(=O)[C@H](Cc1ccccc1)NC(=O)CCC1CC(OC(=O)NCc2cccc3ccccc23)CC2(CCCC(COC(=O)NCCC(C)C)O2)O1` (stereo partly drawn), the z-score is -5.99. Regarding `COC(=O)[C@@H]1CC[C@H](C)[C@@H](c2ccc(C)cc2)N1C(=O)c1ccc(C=NOC[C@@H](C)[C@H](OCc2ccccc2)C(C)C)cc1`, the z-score is -4.87.

With `C=CC[C@@H]1C=C[C@H](ON=C(C)CCC(=O)OC[C@H]2O[C@H](C#Cc3ccccc3)C=C[C@@H]2Oc2ccc(C)cc2)[C@@H](CO)O1`, the z-score was -4.14. On to `CCOC(=O)[C@H](CC(C)C)NC(=O)CCC1CC(OC(=O)NCc2cccc3ccccc23)CC2(CCCC(COC(=O)NCc3ccncc3)O2)O1` (stereo partly drawn), for which the z-score was -6.29. As for `COc1ccc(O[C@H]2C=C[C@@H](c3ccccc3)O[C@@H]2COC(=O)CCC(C)=NOC(C)CN2CCCc3nc(C)c(C)cc32)cc1` (stereo partly drawn), the z-score is -5.13. Take `COC(=O)CC=C[C@@H](C)[C@@H]1C=C[C@H](O)[C@@H](CO)O1`: the z-score was -0.235. Consider `COC(=O)C1=C(C)N(Cc2ccccc2)[C@]23O[C@](C(=O)OC)(C(=O)N2[C@@H]1c1ccccc1)C(C(=O)OC)=C3C(=O)OC`, for which the z-score was -3.67.
